Mtb MenB inh: inhibitors of Mycobacterium tuberculosis MenB enzyme. P9WNP5. MenB enzyme assay, absorbance read-out. inhibition, % (test concentration not listed). actives 0.43% (n = 100,000). AID 540299; in the data active means inhibition above about 21%, passing the limit was not always enough
Target sequence (P9WNP5 whole entry, looked up): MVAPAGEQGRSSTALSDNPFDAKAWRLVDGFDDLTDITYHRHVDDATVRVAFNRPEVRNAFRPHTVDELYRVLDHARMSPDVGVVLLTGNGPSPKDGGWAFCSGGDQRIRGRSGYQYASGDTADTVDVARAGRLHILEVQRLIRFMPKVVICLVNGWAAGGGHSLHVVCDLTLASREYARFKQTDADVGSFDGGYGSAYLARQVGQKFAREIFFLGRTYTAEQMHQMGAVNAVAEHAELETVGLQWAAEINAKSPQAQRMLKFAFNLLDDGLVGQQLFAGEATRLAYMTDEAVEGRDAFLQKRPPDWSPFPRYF
MbtI inh: MbtI salicylate synthase inhibition. purified MbtI enzyme, fluorescence intensity read-out. inhibition, % (test concentration not listed). actives 0.89% (n = 100,000); in the data active means inhibition mostly above about 56%, no sharp cut-off; inactive means mostly below about 77%
AID504770: growth inhibitors of E. coli YBA685 in a screen for V. cholerae RctB (chromosome II replication) inhibitors; E. coli YBA685 rctB-dependent plasmid, OD600 growth, 3 h; stronger effect = lower value; AID 504770; actives 0.27% (n = 130,000); z-score (no concentration beside the values); in the data active means z-score below about -2, passing the limit was not always enough
Polio RdRp inh: inhibitors of poliovirus RNA polymerase binding and polymerization; % elongation, % (compound at 16.7 µg/mL); actives 0.66% (n = 150,000); poliovirus polymerase elongation, fluorescence polarization; stronger effect = lower value; P03300; AID 588519; in the data active means % elongation below about 90%
Numbers stand for hits; – = inactive; · = no result given. Rows were chosen to be rich in hits. Some 1.4% of all compounds tested hit in one or more screens of this group.

SMILES	Mtb MenB inh	MbtI inh	AID504770	Polio RdRp inh
O=C1COc2ccc(-c3csc(-n4nccc4C(F)(F)F)n3)cc2N1	–	–	–	87
COc1ccc(NC(=O)c2cc3ccc(O)cc3o/c2=N\O)cc1	32	–	–	–
COC1=CC(=O)C(C)=CC1=O	·	·	-3.15	·
O=C(CSc1cccc[n+]1[O-])c1ccccc1F	–	–	–	–
CSc1ccc(-c2nc3ccccc3c(=O)[nH]2)cc1	–	–	–	–
O=C(O)CC1C(=O)NC(=Nc2ccccc2)N1c1ccccc1 (configuration not stated)	–	–	–	–
O=C1c2ccccc2C(=O)N1SSN1C(=O)c2ccccc2C1=O	–	–	–	85
O=C(c1ccc(CS(=O)(=O)c2ccc(Br)cc2)o1)N1CCN(Cc2ccc3c(c2)OCO3)CC1	–	–	–	–
Cc1ccc(C2=NNC(c3cccs3)S2)cc1 (configuration not stated)	–	·	–	72
CC12C=CC(CO)(O1)C1C(=O)N(c3ccc(Br)cc3)C(=O)C12 (configuration not stated)	–	101	–	–
CN1CCN(C(=S)c2cccc(OCc3ccccc3)c2)CC1	–	–	–	–
O=c1c(NCCC2=CCCCC2)nccn1-c1ccccc1	–	–	–	–
O=C(CCCSc1cccc[n+]1[O-])c1ccc(F)cc1	–	99	–	–
CC(=O)Oc1cn(C(C)C)c2nc(C)n3c4ccccc4nc3c12	·	–	–	–
O=C(Nc1cccc(-c2cn3ccsc3n2)c1)c1cccs1	·	·	–	·

Screens (PubChem)
